“And” between values parts separate entries of the source, which are not always exact repeats. Equal entries are not always repeated. Records with an inconclusive call do not appear. More than one record can exist for a structure, and the calls need not agree. The source made the active and inactive calls. Unless noted, the call rests on the fitted dose curve; in most records, active means well fitted curve in the direction sought with a large enough effect in the repeat runs; inconclusive means weak or mixed curves; inactive means no such curve, though single readings can be large; an effect the other way counts as inactive or inconclusive.
Key:
[1] = Human pregnane X receptor (PXR) small molecule agonists, qHTS cell viability counter screen (AID 1346977); further: nearly all actives have a fitted effect of over 50% in size; further: potency means the concentration at half of the fitted maximal effect
Procedure, shortened: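 After a 5hr pre-incubation, PXR-Luc HepG2 cells received compounds plus positive control in DMSO and were kept 24hr at 37C. Cell viability was quantified by fluorescence from CellTiter-Fluor added for the final hour.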

[2] = Caspase-3/7 induction in HepG2 cells by small molecules, qHTS assay (AID 1346978); further: nearly all actives have a fitted effect of over 15% in size; further: potency means the concentration at half of the fitted maximal effect
Procedure, shortened: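 Wild-type HepG2 cells, 2,000/well, settled 5 hr at 37 C and 5% CO2, then compound-treated for 17 hr; caspase-3/7 activity read by luminescent Caspase-Glo 3/7 after 30 min at room temperature.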

[3] = Caspase-3/7 induction in CHO-K1 cells by small molecules, qHTS cell viability counter screen (AID 1346979); further: nearly all actives have a fitted effect of over 35% in size; further: potency means the concentration at half of the fitted maximal effect
Procedure, shortened: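 Multiplexed with Caspase-Glo 3/7 in CHO-K1 cells, this counter screen added CellTiter-Fluor after 16hr of compound exposure and recorded fluorescence 1hr later.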

[4] = Caspase-3/7 induction in CHO-K1 cells by small molecules, qHTS assay (AID 1346980); further: nearly all actives have a fitted effect of over 15% in size
Procedure, shortened: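 Wild-type CHO-K1 cells exposed to compounds for 17hr at 37 C, 5% CO2. Caspase-3/7 activity then measured by Caspase-Glo 3/7 luminescence after 30min at room temperature.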

[5] = Caspase-3/7 induction in HepG2 cells by small molecules, qHTS cell viability counter screen (AID 1346981); further: nearly all actives have a fitted effect of over 30% in size; further: potency means the concentration at half of the fitted maximal effect
Procedure, shortened: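 Wild-type HepG2 cells (2,000/well) were allowed to settle for 5 hr at 37 C, 5% CO2, then dosed with compounds in DMSO by pin transfer. After 16 hr at 37 C, CellTiter-Fluor was added and fluorescence read 1 hr later.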

[6] = target: Nuclear receptor subfamily 1 group I member 2 (Homo sapiens) (UniProt O75469); assay: Human pregnane X receptor (PXR) small molecule agonists, qHTS assay (AID 1346982); further: nearly all actives have a fitted effect of over 35% in size
Procedure, shortened: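 PXR-Luc HepG2 cells (CYP3A4 promoter-driven luciferase) were seeded in medium with 5% charcoal-stripped FBS, left 5 hr at 37 C, then exposed to compounds in DMSO for 24 hr. Luminescence was read after ONE-Glo addition.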

[7] = target: Nuclear receptor subfamily 1 group I member 2 (Rattus norvegicus) (UniProt Q9R1A7); assay: Rat pregnane X receptor (rPXR) activation by small molecules, qHTS assay (AID 1346983); details: rPXR luciferase reporter cells, One-Glo luminescence, 24 h; max activation: stronger effect = higher value; further: nearly all actives have a fitted effect of over 20% in size
Procedure, shortened: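 Cell-based rPXR activation assay: rPXR cells, 2,000 per well, rested 5hr at 37 C, then exposed to compounds in DMSO for 24 hr at 37 C. Luciferase activity read by One-Glo luminescence after 30 min at room temperature.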

[8] = target: Nuclear receptor subfamily 1 group I member 2 (Homo sapiens) (UniProt O75469); assay: CYP3A4 induction through human pregnane X receptor (PXR) by small molecules, qHTS assay (AID 1346984); further: nearly all actives have a fitted effect of over 40% in size
Procedure, shortened: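 DPX-2 cells (HepG2 co-transfected with PXR and CYP3A4 promoter-luciferase) treated with compounds 24 h at 37C; luciferin-IPA CYP3A4 substrate 3uM final added for 3 h, then One-Glo; luminescence read. qHTS format.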

[9] = target: Acetylcholinesterase (Homo sapiens) (UniProt P22303); assay: Acetylcholinesterase (AChE) small molecule antagonists: colormetric cell-based qHTS assay (AID 1347395; calls by dose curve; further: nearly all actives have a fitted effect of over 30% in size; further: potency means the concentration at half of the fitted maximal effect)
Procedure, shortened: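 In this cell-based qHTS, attached SH-SY5Y cells were treated with test chemicals for 30 min, after which acetylthiocholine hydrolysis was followed by DTNB colour development over 90 min at 37 C.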

[10] = target: Acetylcholinesterase (Homo sapiens) (UniProt P22303); assay: Acetylcholinesterase (AChE) small molecule antagonists: enzyme-based qHTS assay (AID 1347397; calls by dose curve; further: nearly all actives have a fitted effect of over 55% in size); details: Potency: AChE enzyme activity inhibition
Procedure, shortened: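 Enzyme inhibition was scored from DTNB-detected thiocholine formed by recombinant human AChE acting on acetylthiocholine. The 30 min compound preincubation and 10 min substrate reaction were both run at room temperature, with DMSO as vehicle control.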

[11] = target: Acetylcholinesterase (Homo sapiens) (UniProt P22303); assay: Acetylcholinesterase (AChE) small molecule antagonists: fluorescence cell-based qHTS assay (AID 1347398; calls by dose curve; further: nearly all actives have a fitted effect of over 50% in size; further: potency means the concentration at half of the fitted maximal effect); details: Potency: AChE activity
Procedure, shortened: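 Endogenous acetylcholinesterase of SH-SY5Y neuroblastoma cells is measured in situ. After overnight attachment and 30 min compound exposure, cells receive acetylthiocholine and Thiolite Green; fluorescence is read after 40 min at room temperature.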

[12] = target: Acetylcholinesterase (Homo sapiens) (UniProt P22303); assay: Acetylcholinesterase (AChE) small molecule antagonists: enzyme-based qHTS assay with human liver microsomes (AID 1347399; calls by dose curve; further: nearly all actives have a fitted effect of over 60% in size); details: Potency: qHTS inhibition
Procedure, shortened: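 Recombinant human AChE (50 mU/mL in the enzyme mix) and human liver microsomes (0.25 mg/mL final) were preincubated with compound and NADPH (0.25 mg/mL final) for 30 min at 37 C. Acetylthiocholine/DTNB was then added; thiocholine was read colorimetrically after 10 min at room temperature.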

[13] = target: Cytochrome P450 2D6 (Homo sapiens) (UniProt P10635); assay: Cytochrome P450 Family 2 Subfamily D Member 6 (CYP2D6) small molecule antagonists: luciferase reporter qHTS assay (AID 1671196); further: nearly all actives have a fitted effect of over 50% in size; further: potency means the concentration at half of the fitted maximal effect
Procedure, shortened: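 CYP2D6 enzyme–substrate mix was held with compound for 10 min at room temperature, then NADPH regeneration solution was added and the reaction ran 1 h at room temperature. Luciferin product was detected by luminescence after 20 min with detection reagent.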

[14] = target: Cytochrome P450 2C19 (Homo sapiens) (UniProt P33261); assay: Cytochrome P450 Family 2 Subfamily C Member 19 (CYP2C19) small molecule antagonists: luciferase reporter qHTS assay (AID 1671197); further: nearly all actives have a fitted effect of over 65% in size; further: potency means the concentration at half of the fitted maximal effect
Procedure, shortened: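 Quantitative high-throughput screen of the Tox21 library using CYP2C19 with proluciferin substrate. Reaction: NADPH regeneration, 37C, 1 h, after 10 min compound preincubation at room temperature. Readout: luminescence.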

[15] = target: Cytochrome P450 2C9 (Homo sapiens) (UniProt P11712); assay: Cytochrome P450 Family 2 Subfamily C Member 9 (CYP2C9) small molecule antagonists: luciferase reporter qHTS assay (AID 1671198); further: nearly all actives have a fitted effect of over 50% in size; further: potency means the concentration at half of the fitted maximal effect
Procedure, shortened: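 P450-Glo proluciferin substrate with CYP2C9 enzyme; 10 min RT preincubation, then NADPH regeneration 1 h at 37C; luciferin detection reagent 20 min RT, luminescence in relative luminescence units.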

[16] = target: Cytochrome P450 1A2 (Homo sapiens) (UniProt P05177); assay: Cytochrome P450 Family 1 Subfamily A Member 2 (CYP1A2) small molecule antagonists: luciferase reporter qHTS assay (AID 1671199); further: nearly all actives have a fitted effect of over 50% in size; further: potency means the concentration at half of the fitted maximal effect
Procedure, shortened: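 Human CYP1A2 activity measured with a P450-Glo proluciferin substrate; compounds in DMSO preincubated 10 min at room temperature with enzyme-substrate mix, then NADPH regeneration system added for 1 h. Luciferin detection reagent, 20 min, luminescence read.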

[17] = target: Voltage-gated inwardly rectifying potassium channel KCNH2 (Homo sapiens) (UniProt Q12809); assay: Human Ether-a-go-go-Related Gene (hERG) channel small molecule antagonists: fluorescence cell-based qHTS assay (AID 1671200); further: nearly all actives have a fitted effect of over 50% in size; further: potency means the concentration at half of the fitted maximal effect
Procedure, shortened: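 Cell line hERG-U2OS; dye FluxOR II, 1 h RT dark; Tl+ stimulus; ex 480/em 540 nm, read each second for 2 min.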

[18] = target: Cytochrome P450 3A4 (Homo sapiens) (UniProt P08684); assay: Cytochrome P450 Family 3 Subfamily A Member 4 (CYP3A4) small molecule antagonists: luciferase reporter qHTS assay (AID 1671201); further: nearly all actives have a fitted effect of over 50% in size; further: potency means the concentration at half of the fitted maximal effect
Procedure, shortened: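 Room-temperature assay throughout: 10 min compound–enzyme/substrate preincubation, 1 h reaction after NADPH regeneration solution, 20 min detection. Luciferin formed from proluciferin substrate is quantified by luminescence.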

[19] = target: Nuclear receptor subfamily 1 group I member 2 (Homo sapiens) (UniProt O75469); assay: Human pregnane X receptor (PXR) activation by small molecules, qHTS assay (AID 1346985); further: nearly all actives have a fitted effect of over 40% in size
Procedure, shortened: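 DPX-2 cells (HepG2 co-transfected with a PXR response element and a CYP3A4-promoter luciferase construct) were seeded at 2,000 per well, rested 5 hr at 37C, then exposed to DMSO-dissolved compounds for 24 hr. Activation was read as luciferase luminescence.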
On the % scale 0 is the no-effect control and ±100 the full control effect.

Sequence of Nuclear receptor subfamily 1 group I member 2 (Rattus norvegicus) (Q9R1A7 whole entry, looked up): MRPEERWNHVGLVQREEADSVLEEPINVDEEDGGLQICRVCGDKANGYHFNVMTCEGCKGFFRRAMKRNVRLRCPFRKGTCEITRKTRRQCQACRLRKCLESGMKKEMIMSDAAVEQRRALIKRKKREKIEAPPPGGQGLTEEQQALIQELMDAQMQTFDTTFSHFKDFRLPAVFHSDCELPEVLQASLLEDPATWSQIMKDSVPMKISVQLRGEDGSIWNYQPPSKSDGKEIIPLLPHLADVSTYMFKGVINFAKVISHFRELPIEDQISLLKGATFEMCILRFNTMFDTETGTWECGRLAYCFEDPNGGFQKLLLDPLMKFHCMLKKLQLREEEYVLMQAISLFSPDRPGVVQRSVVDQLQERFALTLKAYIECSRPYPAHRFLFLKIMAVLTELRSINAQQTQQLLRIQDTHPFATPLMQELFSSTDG
Sequence of Voltage-gated inwardly rectifying potassium channel KCNH2 (Homo sapiens) (Q12809 whole entry, looked up): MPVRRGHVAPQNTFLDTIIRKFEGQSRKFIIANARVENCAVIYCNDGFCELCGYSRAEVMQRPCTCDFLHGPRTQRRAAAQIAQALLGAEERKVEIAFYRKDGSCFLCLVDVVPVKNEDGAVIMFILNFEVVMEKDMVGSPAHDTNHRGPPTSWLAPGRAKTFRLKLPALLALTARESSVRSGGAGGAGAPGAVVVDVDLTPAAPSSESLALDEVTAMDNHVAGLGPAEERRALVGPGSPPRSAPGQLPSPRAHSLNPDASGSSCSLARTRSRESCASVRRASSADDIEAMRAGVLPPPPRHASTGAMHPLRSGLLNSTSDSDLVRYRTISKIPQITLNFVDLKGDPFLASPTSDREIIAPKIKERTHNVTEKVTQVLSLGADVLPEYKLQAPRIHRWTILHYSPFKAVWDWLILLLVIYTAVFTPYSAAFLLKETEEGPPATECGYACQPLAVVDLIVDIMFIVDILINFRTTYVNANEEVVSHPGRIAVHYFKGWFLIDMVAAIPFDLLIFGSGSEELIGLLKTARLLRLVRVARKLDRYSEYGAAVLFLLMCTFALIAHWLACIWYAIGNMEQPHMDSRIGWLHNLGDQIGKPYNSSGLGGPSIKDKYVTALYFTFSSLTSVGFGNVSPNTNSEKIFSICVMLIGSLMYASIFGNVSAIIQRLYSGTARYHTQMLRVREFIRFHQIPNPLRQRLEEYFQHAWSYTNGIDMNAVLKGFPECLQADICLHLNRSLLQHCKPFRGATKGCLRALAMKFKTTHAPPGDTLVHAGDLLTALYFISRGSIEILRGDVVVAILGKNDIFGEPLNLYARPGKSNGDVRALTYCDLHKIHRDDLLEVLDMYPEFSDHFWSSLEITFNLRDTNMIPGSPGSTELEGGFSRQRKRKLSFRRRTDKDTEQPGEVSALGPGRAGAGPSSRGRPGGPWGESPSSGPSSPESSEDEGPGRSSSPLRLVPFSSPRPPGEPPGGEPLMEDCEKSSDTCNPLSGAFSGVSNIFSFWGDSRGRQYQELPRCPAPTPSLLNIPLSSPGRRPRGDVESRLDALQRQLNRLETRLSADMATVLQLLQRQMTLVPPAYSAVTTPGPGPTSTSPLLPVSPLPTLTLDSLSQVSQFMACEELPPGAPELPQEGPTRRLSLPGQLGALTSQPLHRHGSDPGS
Sequence of Nuclear receptor subfamily 1 group I member 2 (Homo sapiens) (O75469 whole entry, looked up): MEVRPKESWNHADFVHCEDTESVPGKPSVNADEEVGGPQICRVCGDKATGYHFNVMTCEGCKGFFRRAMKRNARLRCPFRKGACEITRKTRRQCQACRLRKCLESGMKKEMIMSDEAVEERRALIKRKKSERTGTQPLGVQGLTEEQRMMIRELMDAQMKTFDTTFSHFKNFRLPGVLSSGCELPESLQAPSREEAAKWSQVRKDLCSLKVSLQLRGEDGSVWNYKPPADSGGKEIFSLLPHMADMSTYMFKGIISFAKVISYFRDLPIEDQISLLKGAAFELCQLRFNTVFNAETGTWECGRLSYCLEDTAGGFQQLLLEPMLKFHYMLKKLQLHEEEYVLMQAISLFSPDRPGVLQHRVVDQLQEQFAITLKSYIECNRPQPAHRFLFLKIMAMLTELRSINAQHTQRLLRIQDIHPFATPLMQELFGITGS
Sequence of Acetylcholinesterase (Homo sapiens) (P22303 whole entry, looked up): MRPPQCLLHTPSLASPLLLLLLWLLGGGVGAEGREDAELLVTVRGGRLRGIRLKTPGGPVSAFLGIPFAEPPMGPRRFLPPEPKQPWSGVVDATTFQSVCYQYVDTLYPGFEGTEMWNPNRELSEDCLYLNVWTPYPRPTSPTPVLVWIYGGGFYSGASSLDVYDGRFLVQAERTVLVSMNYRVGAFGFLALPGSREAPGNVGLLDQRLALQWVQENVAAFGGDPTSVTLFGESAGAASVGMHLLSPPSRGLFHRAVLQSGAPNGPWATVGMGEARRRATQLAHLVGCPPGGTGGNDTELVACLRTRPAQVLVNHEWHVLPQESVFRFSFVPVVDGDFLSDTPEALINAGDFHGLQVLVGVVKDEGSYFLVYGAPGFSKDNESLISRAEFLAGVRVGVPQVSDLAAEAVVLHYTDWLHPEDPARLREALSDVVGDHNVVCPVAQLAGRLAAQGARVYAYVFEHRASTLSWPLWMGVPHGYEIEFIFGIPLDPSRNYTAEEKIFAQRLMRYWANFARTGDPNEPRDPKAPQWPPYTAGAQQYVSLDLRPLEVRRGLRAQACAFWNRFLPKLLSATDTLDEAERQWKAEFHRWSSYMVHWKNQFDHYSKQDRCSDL
Sequence of Cytochrome P450 2C19 (Homo sapiens) (P33261 whole entry, looked up): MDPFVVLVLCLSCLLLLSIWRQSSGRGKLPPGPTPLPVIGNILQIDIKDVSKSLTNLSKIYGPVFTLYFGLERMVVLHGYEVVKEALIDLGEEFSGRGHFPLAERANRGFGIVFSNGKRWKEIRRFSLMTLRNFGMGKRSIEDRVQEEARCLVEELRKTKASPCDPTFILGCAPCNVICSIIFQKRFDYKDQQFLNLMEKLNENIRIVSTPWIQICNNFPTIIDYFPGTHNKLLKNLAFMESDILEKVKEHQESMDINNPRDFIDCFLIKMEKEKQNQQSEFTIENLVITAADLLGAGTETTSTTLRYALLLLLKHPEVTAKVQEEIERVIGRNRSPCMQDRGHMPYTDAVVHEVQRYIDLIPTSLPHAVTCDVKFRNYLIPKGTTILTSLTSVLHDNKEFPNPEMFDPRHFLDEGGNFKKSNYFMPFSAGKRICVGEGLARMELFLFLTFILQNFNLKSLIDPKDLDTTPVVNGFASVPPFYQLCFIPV
Sequence of Cytochrome P450 2D6 (Homo sapiens) (P10635 whole entry, looked up): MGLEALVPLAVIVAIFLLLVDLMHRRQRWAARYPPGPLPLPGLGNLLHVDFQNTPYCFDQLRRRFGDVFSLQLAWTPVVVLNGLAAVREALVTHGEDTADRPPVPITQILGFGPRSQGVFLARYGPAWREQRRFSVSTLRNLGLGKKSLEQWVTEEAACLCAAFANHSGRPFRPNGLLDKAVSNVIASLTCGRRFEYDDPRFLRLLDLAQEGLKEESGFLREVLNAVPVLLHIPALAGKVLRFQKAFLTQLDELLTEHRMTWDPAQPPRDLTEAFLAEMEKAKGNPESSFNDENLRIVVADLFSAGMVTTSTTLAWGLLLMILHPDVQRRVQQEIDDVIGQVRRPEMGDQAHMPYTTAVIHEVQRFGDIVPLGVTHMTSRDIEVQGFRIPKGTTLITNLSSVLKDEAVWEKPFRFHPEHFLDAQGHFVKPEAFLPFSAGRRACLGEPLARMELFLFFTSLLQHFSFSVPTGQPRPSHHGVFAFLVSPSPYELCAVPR
Sequence of Cytochrome P450 1A2 (Homo sapiens) (P05177 whole entry, looked up): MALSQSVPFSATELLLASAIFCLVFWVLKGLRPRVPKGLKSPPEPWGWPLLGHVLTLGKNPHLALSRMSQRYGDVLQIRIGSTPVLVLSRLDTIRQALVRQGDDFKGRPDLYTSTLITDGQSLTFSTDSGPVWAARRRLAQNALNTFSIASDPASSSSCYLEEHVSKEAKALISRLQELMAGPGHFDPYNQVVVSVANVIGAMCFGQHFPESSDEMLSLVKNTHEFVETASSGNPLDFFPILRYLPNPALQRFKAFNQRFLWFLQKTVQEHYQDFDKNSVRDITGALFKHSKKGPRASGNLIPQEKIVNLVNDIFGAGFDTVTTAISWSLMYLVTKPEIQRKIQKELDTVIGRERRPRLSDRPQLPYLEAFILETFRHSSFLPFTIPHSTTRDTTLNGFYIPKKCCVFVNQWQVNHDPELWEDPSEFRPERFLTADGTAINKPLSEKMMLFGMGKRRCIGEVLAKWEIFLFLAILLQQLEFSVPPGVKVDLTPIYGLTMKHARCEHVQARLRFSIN
Sequence of Cytochrome P450 3A4 (Homo sapiens) (P08684 whole entry, looked up): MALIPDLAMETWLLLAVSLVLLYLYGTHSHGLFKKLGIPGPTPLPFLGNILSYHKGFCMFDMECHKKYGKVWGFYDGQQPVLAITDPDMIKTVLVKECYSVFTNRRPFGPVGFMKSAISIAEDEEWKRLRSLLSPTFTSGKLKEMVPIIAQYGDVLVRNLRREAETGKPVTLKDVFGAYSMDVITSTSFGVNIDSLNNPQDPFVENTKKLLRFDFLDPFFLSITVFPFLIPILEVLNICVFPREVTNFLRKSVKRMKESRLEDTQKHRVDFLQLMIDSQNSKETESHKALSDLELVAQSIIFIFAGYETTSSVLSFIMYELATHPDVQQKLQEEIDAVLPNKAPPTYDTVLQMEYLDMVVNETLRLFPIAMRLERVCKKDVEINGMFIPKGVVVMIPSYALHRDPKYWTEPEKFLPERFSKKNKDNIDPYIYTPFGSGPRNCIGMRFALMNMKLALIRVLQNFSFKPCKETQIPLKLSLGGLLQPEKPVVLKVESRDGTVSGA

CC(C)NCC(O)c1ccccc1Cl (configuration not stated)
active: Potency [13] 7.76 µM
inactive: Potency [1] | Potency [2] | Potency [3] | Potency [4] | Potency [5] | Potency [6] | max activation [7] 1.03% | Potency [8] | Potency [9] | Potency [10] | Potency [11] | Potency [12] | Potency [14] | Potency [15] | Potency [16] | Potency [17] | Potency [18]

CN(C)C(=S)SSC(=S)N(C)C
89.4 µM (active) and inactive: Potency [13]
active: Potency [1] 447 nM and 486 nM and 422 nM | Potency [2] 851 nM and 864 nM and 668 nM | Potency [3] 240 nM and 344 nM and 298 nM | Potency [5] 26.9 µM and 19.3 µM and 15 µM | Potency [11] 35.1 µM and 39.9 µM and 21.9 µM | Potency [14] 7 µM and 6.33 µM and 3.09 µM | Potency [15] 9.89 µM and 6.33 µM and 2.19 µM | Potency [16] 3.94 µM and 4.48 µM and 2.75 µM | Potency [17] 43 µM and 49 µM | Potency [18] 39.4 µM
inactive: Potency [4] | Potency [6] | max activation [7] -13.9% | Potency [8] | Potency [10] | Potency [12]
78.5 µM (active) and inactive: Potency [9]

Cc1ccn2nc(S(=O)(=O)Nc3c(F)cccc3F)nc2n1
active: Potency [15] 39.9 µM
inactive: Potency [1] | Potency [2] | Potency [3] | Potency [4] | Potency [5] | Potency [6] | Potency [9] | Potency [10] | Potency [11] | Potency [12] | Potency [13] | Potency [14] | Potency [16] | Potency [17] | Potency [18]

Oc1cccc(Cl)c1Cl
active: Potency [13] 56.6 µM | Potency [14] 80 µM | Potency [16] 35.7 µM
inactive: Potency [1] | Potency [2] | Potency [3] | Potency [4] | Potency [5] | Potency [6] | Potency [9] | Potency [10] | Potency [11] | Potency [12] | Potency [15] | Potency [17] | Potency [18]

CC(Cc1ccc(O)cc1)NCC(O)c1cc(O)cc(O)c1 (configuration not stated)
inactive: Potency [1] | Potency [2] | Potency [3] | Potency [4] | Potency [5] | Potency [6] | max activation [7] -1.7% | Potency [8] | Potency [19] | Potency [14] | Potency [15] | Potency [16] | Potency [17] | Potency [18]
active: Potency [13] 9.77 µM

ClCBr
inactive: Potency [1] | Potency [2] | Potency [3] | Potency [4] | Potency [5] | Potency [6] | Potency [9] | Potency [10] | Potency [11] | Potency [12] | Potency [13] | Potency [14] | Potency [15] | Potency [16] | Potency [17]

O=c1c2ccccc2c(=O)c2c1cc(Cl)c1[nH]c3c([nH]c12)c(Cl)cc1c(=O)c2ccccc2c(=O)c13
inactive: Potency [1] | Potency [2] | Potency [3] | Potency [4] | Potency [5] | Potency [6] | Potency [9] | Potency [10] | Potency [11] | Potency [12] | Potency [13] | Potency [14] | Potency [17] | Potency [18]
